The full data set covers some 7,900 targets. This sample favours those with a hit. About 0.6% of all pairs of compound and target were hits.
Key:
Experiment in all cases: log2 fold change, soluble protein after heating vs DMSO (PISA); higher = thermal stabilisation; K562 cells, 10 uM, 30 min; active = over 0.2 and 3.5 SD of the protein, either way, in both replicates (recomputed)
[1] = compound: COC1=CC=C(C=C1)CN2C=CC3=C2C=C(C=C3)C(=O)NO
Procedure, shortened: (§1)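 K562 cells (2×10^6 cells/mL) were treated with 10 μM compound for 30 min, and aliquots were heated for 3 min over 48°C-58°C. Pooled aliquots were extracted in PBS with 0.5% NP-40 at 4°C, and the supernatant after 21,000xg for 90 min was measured by TMTpro 16plex LC-MS/MS with channel sums equalised. Reported thermal stability, relative to control samples and from duplicates, is a log2 fold change.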

filanesib = compound: CON(C)C(=O)N1N=C(c2cc(F)ccc2F)S[C@@]1(CCCN)c1ccccc1 [filanesib]
Procedure, shortened: as §1

zotarolimus = compound: CO[C@H]1C[C@@H]2CC[C@@H](C)[C@@](O)(O2)C(=O)C(=O)N2CCCC[C@H]2C(=O)O[C@H]([C@H](C)C[C@@H]2CC[C@H](n3cnnn3)[C@H](OC)C2)CC(=O)[C@H](C)/C=C(\C)[C@@H](O)[C@@H](OC)C(=O)[C@H](C)C[C@H](C)/C=C/C=C/C=C/1C [zotarolimus]
Procedure, shortened: as §1

idasanutlin = compound: COc1cc(C(=O)O)ccc1NC(=O)[C@@H]1N[C@@H](CC(C)(C)C)[C@](C#N)(c2ccc(Cl)cc2F)[C@H]1c1cccc(Cl)c1F [idasanutlin]
Procedure, shortened: as §1

alisertib = compound: COc1cc(Nc2ncc3c(n2)-c2ccc(Cl)cc2C(c2c(F)cccc2OC)=NC3)ccc1C(=O)O [alisertib]
Procedure, shortened: as §1

gefitinib = compound: COc1cc2ncnc(Nc3ccc(F)c(Cl)c3)c2cc1OCCCN1CCOCC1 [gefitinib]
Procedure, shortened: as §1

[2] = compound: COc1cccc2cc(-c3nc([C@H]4CC[C@H](C(=O)O)CC4)n4ncnc(N)c34)[nH]c12
Procedure, shortened: as §1

pictilisib = compound: CS(=O)(=O)N1CCN(Cc2cc3nc(-c4cccc5[nH]ncc45)nc(N4CCOCC4)c3s2)CC1 [pictilisib]
Procedure, shortened: as §1

[3] = compound: CS(=O)(=O)c1ccc(-c2cnc(N)c(C(=O)Nc3ccccc3)n2)cc1
Procedure, shortened: as §1

crizotinib = compound: C[C@@H](Oc1cc(-c2cnn(C3CCNCC3)c2)cnc1N)c1c(Cl)ccc(F)c1Cl [crizotinib]
Procedure, shortened: as §1

[4] = compound: C[C@@H]1COCCN1C2=NC(=NC(=C2)C3(CC3)S(=O)(=O)C)C4=C5C=CNC5=CC=C4
Procedure, shortened: as §1

[5] = compound: C[C@H](C1=CC=C(C=C1)C(=O)NC2=C3C=CNC3=NC=C2)N
Procedure, shortened: as §1

gandotinib = compound: Cc1cc(Nc2cc(CN3CCOCC3)c3nc(C)c(Cc4ccc(Cl)cc4F)n3n2)n[nH]1 [gandotinib]
Procedure, shortened: as §1

tozasertib = compound: Cc1cc(Nc2cc(N3CCN(C)CC3)nc(Sc3ccc(NC(=O)C4CC4)cc3)n2)n[nH]1 [tozasertib]
Procedure, shortened: as §1

doramapimod = compound: Cc1ccc(-n2nc(C(C)(C)C)cc2NC(=O)Nc2ccc(OCCN3CCOCC3)c3ccccc23)cc1 [doramapimod]
Procedure, shortened: as §1

ispinesib = compound: Cc1ccc(C(=O)N(CCCN)[C@@H](c2nc3cc(Cl)ccc3c(=O)n2Cc2ccccc2)C(C)C)cc1 [ispinesib]
Procedure, shortened: as §1

[6] = compound: COc1cc2nc(-c3cc(F)ccc3O)nc(N[C@@H]3CNC[C@H]3C(C)(C)O)c2cc1OC
Procedure, shortened: as §1

lapatinib = compound: CS(=O)(=O)CCNCc1ccc(-c2ccc3ncnc(Nc4ccc(OCc5cccc(F)c5)c(Cl)c4)c3c2)o1 [lapatinib]
Procedure, shortened: as §1

duvelisib = compound: C[C@H](Nc1ncnc2nc[nH]c12)c1cc2cccc(Cl)c2c(=O)n1-c1ccccc1 [duvelisib]
Procedure, shortened: as §1

[7] = compound: Cc1cc(SCc2sc(-c3ccc(C(F)(F)F)cc3)nc2C)ccc1OCC(=O)O
Procedure, shortened: as §1

Measured: log2 fold change

PLCL1 (UniProt Q15111)
inactive: [1] 0.048 | filanesib -0.036 | zotarolimus 0.09 | idasanutlin 0.062 | alisertib -0.107 | gefitinib 0.118 | [2] 0.229 | pictilisib -0.073 | [3] 0.112 | crizotinib -0.03 | [4] 0.074 | [5] -0.263 | gandotinib -0.14 | tozasertib -0.015 | doramapimod -0.08 | ispinesib -0.162

PIK3CB (UniProt P42338)
active: pictilisib 0.258 | duvelisib 0.318
inactive: [1] 0.063 | filanesib 0.007 | zotarolimus 0.042 | idasanutlin -0.041 | alisertib 0.003 | [6] 0.02 | gefitinib 0.048 | [2] 0.01 | lapatinib 0.001 | [3] 0.043 | crizotinib -0.077 | [4] 0.064 | [5] 0.034 | gandotinib -0.041 | tozasertib -0.075 | [7] 0.06 | doramapimod 0 | ispinesib -0.057

PNN (UniProt Q9H307)
UniProt Q9H307, sequence (Q9H307 whole entry, looked up): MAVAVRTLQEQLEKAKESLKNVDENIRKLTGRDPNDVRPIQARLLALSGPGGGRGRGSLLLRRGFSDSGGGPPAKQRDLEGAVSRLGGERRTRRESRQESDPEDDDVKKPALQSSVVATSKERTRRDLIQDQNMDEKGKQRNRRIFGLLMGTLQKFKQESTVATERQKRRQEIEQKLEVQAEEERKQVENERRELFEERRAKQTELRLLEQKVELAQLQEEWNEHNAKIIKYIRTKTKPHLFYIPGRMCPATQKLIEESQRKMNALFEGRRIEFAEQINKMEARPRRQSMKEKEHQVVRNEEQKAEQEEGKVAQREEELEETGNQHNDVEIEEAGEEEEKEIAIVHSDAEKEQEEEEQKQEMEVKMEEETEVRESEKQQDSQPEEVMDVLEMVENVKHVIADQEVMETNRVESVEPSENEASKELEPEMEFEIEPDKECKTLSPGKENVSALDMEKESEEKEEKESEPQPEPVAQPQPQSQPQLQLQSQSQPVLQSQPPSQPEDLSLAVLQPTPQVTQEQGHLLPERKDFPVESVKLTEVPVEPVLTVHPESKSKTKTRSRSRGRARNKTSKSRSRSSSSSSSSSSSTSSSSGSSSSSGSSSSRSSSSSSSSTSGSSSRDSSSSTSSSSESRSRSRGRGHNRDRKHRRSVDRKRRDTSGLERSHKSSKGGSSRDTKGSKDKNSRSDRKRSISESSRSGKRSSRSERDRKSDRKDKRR
inactive: [1] -0.004 | filanesib 0.083 | zotarolimus -0.047 | idasanutlin 0.125 | alisertib -0.017 | [6] -0.14 | gefitinib 0.031 | [2] 0.056 | lapatinib -0.037 | pictilisib -0.015 | [3] -0.043 | crizotinib -0.154 | [4] 0.022 | [5] -0.05 | duvelisib 0.034 | gandotinib 0.012 | [7] -0.003 | doramapimod -0.032 | ispinesib -0.08

PI4K2B (UniProt Q8TCG2)
UniProt Q8TCG2, sequence (Q8TCG2 whole entry, looked up): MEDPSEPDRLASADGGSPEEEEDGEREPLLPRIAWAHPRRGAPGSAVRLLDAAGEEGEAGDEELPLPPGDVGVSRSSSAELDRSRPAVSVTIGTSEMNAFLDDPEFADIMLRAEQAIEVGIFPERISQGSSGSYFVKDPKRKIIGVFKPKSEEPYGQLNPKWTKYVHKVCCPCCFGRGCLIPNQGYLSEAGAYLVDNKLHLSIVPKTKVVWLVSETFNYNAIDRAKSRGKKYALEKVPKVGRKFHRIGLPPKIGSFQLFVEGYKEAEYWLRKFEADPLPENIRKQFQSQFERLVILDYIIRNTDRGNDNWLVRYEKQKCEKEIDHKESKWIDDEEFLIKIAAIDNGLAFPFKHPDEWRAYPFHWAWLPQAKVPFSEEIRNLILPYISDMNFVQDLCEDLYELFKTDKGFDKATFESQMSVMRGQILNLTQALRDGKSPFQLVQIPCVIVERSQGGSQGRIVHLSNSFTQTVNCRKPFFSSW
inactive: [1] -0.035 | filanesib -0.059 | zotarolimus -0.014 | idasanutlin -0.034 | alisertib -0.059 | gefitinib 0.4 | [2] -0.054 | pictilisib 0.051 | [3] 0.06 | crizotinib -0.184 | [5] 0.118 | duvelisib 0.132 | gandotinib -0.045 | tozasertib -0.168 | [7] -0.016 | doramapimod 0.01
active: ispinesib -0.355

PCBP2 isoform 3 (UniProt Q15366)
UniProt Q15366, sequence (Q15366 whole entry, looked up): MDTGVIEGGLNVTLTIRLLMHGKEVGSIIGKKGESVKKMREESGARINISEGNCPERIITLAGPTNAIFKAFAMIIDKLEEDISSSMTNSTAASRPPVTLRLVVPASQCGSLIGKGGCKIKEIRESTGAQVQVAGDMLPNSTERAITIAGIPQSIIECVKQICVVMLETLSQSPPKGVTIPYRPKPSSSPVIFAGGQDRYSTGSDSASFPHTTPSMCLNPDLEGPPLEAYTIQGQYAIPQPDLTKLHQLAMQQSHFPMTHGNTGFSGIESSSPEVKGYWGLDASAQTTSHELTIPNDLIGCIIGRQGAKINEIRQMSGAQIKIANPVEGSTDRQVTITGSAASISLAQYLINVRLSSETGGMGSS
inactive: [1] 0.138 | filanesib -0.031 | zotarolimus 0.048 | idasanutlin -0.064 | alisertib 0.012 | [6] -0.092 | gefitinib 0.011 | [2] 0.002 | lapatinib 0.003 | pictilisib -0.013 | [3] -0.036 | crizotinib -0.018 | [4] 0.06 | [5] -0.031 | duvelisib -0.006 | gandotinib -0.065 | tozasertib 0.056 | [7] 0.072 | doramapimod -0.008 | ispinesib 0.005

POGZ (UniProt Q7Z3K3)
inactive: [1] -0.066 | filanesib -0.021 | zotarolimus 0.008 | idasanutlin 0.01 | [6] 0.095 | lapatinib -0.086 | pictilisib 0.082 | [3] 0.044 | crizotinib -0.019 | [4] 0.242 | [5] 0.01 | duvelisib -0.115 | gandotinib 0.143 | tozasertib 0.153 | [7] 0.142 | doramapimod 0.053 | ispinesib -0.221

PIKFYVE (UniProt Q9Y2I7)
UniProt Q9Y2I7, sequence (Q9Y2I7 whole entry, looked up): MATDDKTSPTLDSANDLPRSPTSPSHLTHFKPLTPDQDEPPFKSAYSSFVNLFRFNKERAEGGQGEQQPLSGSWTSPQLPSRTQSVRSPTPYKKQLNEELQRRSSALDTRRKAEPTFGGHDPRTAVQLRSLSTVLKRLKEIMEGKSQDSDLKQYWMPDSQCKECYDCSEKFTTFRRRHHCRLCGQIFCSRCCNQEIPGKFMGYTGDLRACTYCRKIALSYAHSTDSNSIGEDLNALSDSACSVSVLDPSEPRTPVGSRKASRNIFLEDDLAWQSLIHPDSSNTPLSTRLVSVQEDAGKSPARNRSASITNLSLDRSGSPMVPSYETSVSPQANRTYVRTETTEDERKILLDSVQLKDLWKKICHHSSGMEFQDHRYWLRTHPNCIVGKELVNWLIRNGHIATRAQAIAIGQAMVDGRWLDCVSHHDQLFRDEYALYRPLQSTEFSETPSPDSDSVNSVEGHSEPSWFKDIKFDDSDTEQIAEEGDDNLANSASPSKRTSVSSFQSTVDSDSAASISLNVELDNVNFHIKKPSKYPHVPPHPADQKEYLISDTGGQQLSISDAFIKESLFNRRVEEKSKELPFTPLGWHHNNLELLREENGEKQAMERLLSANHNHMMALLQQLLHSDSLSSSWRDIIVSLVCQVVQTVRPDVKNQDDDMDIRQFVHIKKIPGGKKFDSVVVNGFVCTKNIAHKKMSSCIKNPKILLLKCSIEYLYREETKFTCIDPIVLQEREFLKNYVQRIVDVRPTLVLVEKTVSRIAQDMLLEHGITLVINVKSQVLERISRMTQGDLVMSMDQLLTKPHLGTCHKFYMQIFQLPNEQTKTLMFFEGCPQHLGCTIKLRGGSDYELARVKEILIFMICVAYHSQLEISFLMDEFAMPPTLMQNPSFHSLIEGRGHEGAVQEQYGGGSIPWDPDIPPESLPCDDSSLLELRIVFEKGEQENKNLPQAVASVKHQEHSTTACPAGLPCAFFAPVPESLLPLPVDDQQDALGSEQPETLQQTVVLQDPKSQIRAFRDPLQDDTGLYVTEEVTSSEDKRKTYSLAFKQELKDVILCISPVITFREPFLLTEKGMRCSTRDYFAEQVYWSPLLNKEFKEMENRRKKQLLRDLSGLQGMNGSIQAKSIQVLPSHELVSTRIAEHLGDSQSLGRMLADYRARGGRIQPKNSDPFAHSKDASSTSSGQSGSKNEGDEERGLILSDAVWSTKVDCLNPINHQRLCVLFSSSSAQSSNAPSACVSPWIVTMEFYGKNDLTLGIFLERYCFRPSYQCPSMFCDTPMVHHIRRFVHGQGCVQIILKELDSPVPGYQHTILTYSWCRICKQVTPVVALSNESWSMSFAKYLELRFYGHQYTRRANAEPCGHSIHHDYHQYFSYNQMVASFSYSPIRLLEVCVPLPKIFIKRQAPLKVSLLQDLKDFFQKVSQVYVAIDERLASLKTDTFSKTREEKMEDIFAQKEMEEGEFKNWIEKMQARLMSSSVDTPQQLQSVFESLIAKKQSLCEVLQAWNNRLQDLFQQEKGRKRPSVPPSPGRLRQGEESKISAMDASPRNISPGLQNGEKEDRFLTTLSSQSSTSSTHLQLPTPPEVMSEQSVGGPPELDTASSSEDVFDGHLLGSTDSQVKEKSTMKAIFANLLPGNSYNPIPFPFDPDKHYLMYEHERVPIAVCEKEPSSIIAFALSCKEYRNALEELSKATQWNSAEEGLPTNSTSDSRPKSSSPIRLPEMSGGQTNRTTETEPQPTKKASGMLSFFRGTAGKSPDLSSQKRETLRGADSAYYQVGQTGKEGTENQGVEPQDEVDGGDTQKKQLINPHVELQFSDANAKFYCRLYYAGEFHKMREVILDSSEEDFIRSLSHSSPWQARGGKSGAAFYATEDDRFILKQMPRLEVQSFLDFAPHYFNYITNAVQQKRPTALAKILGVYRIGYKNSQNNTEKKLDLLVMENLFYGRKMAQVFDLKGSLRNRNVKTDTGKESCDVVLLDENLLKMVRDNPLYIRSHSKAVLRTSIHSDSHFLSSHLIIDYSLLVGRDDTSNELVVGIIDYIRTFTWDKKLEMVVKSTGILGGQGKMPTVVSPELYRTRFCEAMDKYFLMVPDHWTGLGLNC
inactive: [1] 0.03 | filanesib -0.036 | zotarolimus -0.074 | idasanutlin -0.096 | alisertib 0.016 | [6] -0.037 | gefitinib -0.308 | [2] -0.044 | lapatinib -0.098 | pictilisib -0.047 | [3] -0.016 | crizotinib -0.068 | [4] 0.096 | [5] 0.073 | duvelisib 0.005 | gandotinib -0.062 | tozasertib -0.005 | [7] 0.091 | doramapimod 0.023 | ispinesib -0.061

PRG4 (UniProt Q92954)
inactive: [1] 0.17 | filanesib 0.081 | idasanutlin 0.174 | alisertib 0.01 | gefitinib 0.034 | [2] 0.229 | pictilisib -0.062 | [3] 0.08 | crizotinib -0.19 | [4] -0.014 | [5] 0.023 | duvelisib -0.145 | gandotinib 0.098 | tozasertib 0.167 | [7] 0.004 | doramapimod -0.229 | ispinesib -0.114
active: zotarolimus -0.955

POM121 (UniProt Q96HA1)
inactive: [1] -0.03 | filanesib 0.055 | zotarolimus -0.018 | idasanutlin 0.146 | [6] -0.027 | gefitinib -0.002 | lapatinib -0.01 | pictilisib 0.003 | [3] 0.024 | crizotinib -0.139 | [4] -0.016 | [5] 0.084 | duvelisib -0.022 | gandotinib -0.043 | tozasertib 0.014 | [7] 0.008 | doramapimod 0.134
active: ispinesib -0.307

PSMB9 (UniProt P28065)
inactive: [1] 0.25 | filanesib 0.189 | zotarolimus -0.08 | idasanutlin -0.028 | [6] 0.246 | lapatinib -0.064 | pictilisib -0.006 | [3] 0.259 | crizotinib 0 | [4] 0.075 | [5] 0.066 | gandotinib 0.126 | doramapimod 0.084

POLR2C (UniProt P19387)
inactive: [1] -0.04 | filanesib 0.034 | zotarolimus -0.012 | idasanutlin -0.074 | alisertib 0.013 | [6] -0.022 | gefitinib -0.045 | [2] 0.086 | lapatinib 0.099 | [3] 0.019 | crizotinib 0.127 | [4] -0.062 | [5] 0.163 | duvelisib 0.032 | tozasertib 0.017 | [7] 0.113 | doramapimod 0.012 | ispinesib 0.034

PDIK1L (UniProt Q8N165)
inactive: [1] -0.014 | filanesib 0.112 | zotarolimus -0.059 | idasanutlin 0.001 | alisertib 0.099 | [6] -0.127 | gefitinib 0.012 | [2] 0.092 | lapatinib 0.086 | [3] 0.009 | crizotinib -0.082 | [4] -0.003 | [5] 0.029 | duvelisib 0.086 | tozasertib -0.094 | [7] 0.017 | doramapimod 0.085 | ispinesib 0.039

PDCD2L (UniProt Q9BRP1)
UniProt Q9BRP1, sequence (Q9BRP1 whole entry, looked up): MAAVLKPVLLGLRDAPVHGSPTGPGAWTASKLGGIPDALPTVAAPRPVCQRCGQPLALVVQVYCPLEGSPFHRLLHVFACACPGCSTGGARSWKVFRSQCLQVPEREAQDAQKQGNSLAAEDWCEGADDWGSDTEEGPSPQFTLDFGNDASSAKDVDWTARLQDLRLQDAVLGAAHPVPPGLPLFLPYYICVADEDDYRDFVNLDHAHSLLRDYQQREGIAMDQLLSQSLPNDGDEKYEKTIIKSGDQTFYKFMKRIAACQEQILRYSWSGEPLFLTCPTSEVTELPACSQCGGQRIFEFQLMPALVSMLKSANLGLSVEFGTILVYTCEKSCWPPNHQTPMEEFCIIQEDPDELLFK
inactive: [1] 0.085 | filanesib 0.014 | zotarolimus -0.033 | idasanutlin -0.031 | alisertib -0.033 | [6] 0 | gefitinib -0.09 | [2] -0.018 | lapatinib -0.048 | pictilisib -0.062 | [3] -0.059 | crizotinib -0.048 | [4] -0.083 | [5] 0.068 | duvelisib 0.053 | gandotinib 0.225 | tozasertib -0.007 | [7] 0.097 | doramapimod -0.058 | ispinesib 0.062

PRUNE1 (UniProt Q86TP1)
inactive: [1] -0.083 | filanesib -0.047 | zotarolimus 0.026 | idasanutlin 0.023 | alisertib 0.091 | [6] 0.059 | gefitinib 0.006 | [2] -0.007 | lapatinib -0.038 | pictilisib 0.072 | [3] -0.011 | crizotinib -0.064 | [4] -0.002 | [5] -0.026 | duvelisib -0.047 | gandotinib -0.071 | tozasertib 0.097 | [7] 0.056 | doramapimod 0.008 | ispinesib -0.018

PPP1CA (UniProt P62136)
UniProt P62136, sequence (P62136 whole entry, looked up): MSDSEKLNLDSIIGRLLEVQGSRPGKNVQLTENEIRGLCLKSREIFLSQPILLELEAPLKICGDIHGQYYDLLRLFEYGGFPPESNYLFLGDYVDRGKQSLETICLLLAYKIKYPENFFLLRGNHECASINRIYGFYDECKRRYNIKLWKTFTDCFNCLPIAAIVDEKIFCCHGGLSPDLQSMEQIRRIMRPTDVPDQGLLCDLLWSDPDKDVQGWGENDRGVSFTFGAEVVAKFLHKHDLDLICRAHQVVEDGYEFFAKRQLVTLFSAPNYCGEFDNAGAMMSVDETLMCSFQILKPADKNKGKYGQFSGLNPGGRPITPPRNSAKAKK
active: [1] 0.263
inactive: filanesib 0.012 | zotarolimus -0.032 | idasanutlin 0.016 | alisertib 0.024 | [6] 0.015 | gefitinib 0.032 | [2] 0.023 | lapatinib 0.001 | pictilisib 0.013 | [3] 0.042 | crizotinib 0.042 | [4] 0.013 | [5] -0.069 | duvelisib 0.048 | gandotinib 0.026 | tozasertib 0.034 | [7] -0.045 | doramapimod -0.003 | ispinesib 0.083

PLK1 (UniProt P53350)
UniProt P53350, sequence (P53350 whole entry, looked up): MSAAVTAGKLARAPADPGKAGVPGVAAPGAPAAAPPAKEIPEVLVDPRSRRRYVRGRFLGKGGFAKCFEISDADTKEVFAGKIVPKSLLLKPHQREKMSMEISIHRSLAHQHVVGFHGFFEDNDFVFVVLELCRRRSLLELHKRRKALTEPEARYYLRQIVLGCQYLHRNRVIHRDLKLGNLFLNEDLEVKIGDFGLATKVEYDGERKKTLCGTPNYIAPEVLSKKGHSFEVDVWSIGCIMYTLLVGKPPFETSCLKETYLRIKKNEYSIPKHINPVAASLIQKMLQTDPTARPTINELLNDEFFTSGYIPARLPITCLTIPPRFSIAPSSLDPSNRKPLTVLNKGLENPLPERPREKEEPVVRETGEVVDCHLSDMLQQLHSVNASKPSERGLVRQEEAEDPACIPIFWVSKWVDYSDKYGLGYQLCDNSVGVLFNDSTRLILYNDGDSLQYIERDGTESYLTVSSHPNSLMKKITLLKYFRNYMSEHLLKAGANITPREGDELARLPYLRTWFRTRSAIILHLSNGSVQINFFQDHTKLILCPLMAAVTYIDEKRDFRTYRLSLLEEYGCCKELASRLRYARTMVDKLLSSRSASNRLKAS
inactive: [1] 0.013 | filanesib 0.068 | zotarolimus -0.021 | idasanutlin 0.014 | alisertib 0.02 | [6] 0.092 | gefitinib -0.024 | [2] -0.133 | lapatinib 0.041 | pictilisib -0.072 | [3] -0.113 | crizotinib -0.105 | [4] -0.194 | [5] 0.031 | duvelisib 0.012 | gandotinib 0.095 | tozasertib 0.037 | [7] -0.1 | doramapimod 0.032 | ispinesib 0.01
